Compounds with a hit are over-represented: about 7.2% of the library has one in this group of screens.
SNCA expr inh: inhibitors of alpha-synuclein (SNCA) gene expression. HEK-293 SNCA-luciferase knock-in, luminescence, 24 h. Potency, µM (highest dose often 57.2 µM), hits mostly inhibitors. hit rate 0.17% among 140,000; also: nearly all actives have a fitted effect of over 45% in size
3T3 cytotox: kills NIH 3T3 cells; NIH 3T3 viability, CellTiter-Glo ATP luminescence, 48-72 h; hit rate 4.3% among 94,000; Potency, µM (doses to about 96.7 µM), most hits filed as inhibitors; also: nearly all actives have a fitted effect of over 55% in size
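First NIH 3T3 cells are plated at 400 cells/well; next compound is pinned in; then plates incubate 48 or 72 hr at 37 °C; finally CellTiter-Glo is added and luminescence read after 10 min.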
SNCA viab count: counter-screen for SNCA expression inhibitors: cell viability; HEK-293-SNCA-luc viability, GF-AFC fluorescence, 24 h; Potency, µM (highest dose often 57.1 µM), actives largely listed as cytotoxic; hit rate 0.12% among 150,000; AID 1671193; also: nearly all actives have a fitted effect of over 30% in size
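HEK-293-SNCA-luc cells (1500/well) plated 24 h, then exposed 24 h to a dilution series; GF-AFC added 30 min at 37C, fluorescence 405/540 nm; normalised to medium-only and DMSO wells, Hill fit.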
FLuc inh: Photinus pyralis luciferase inhibition | P08659 | purified P. pyralis luciferase, luminescence, biochemical | Potency, µM (top dose mostly 115 µM), hits mostly inhibitors | hit rate 2.5% among 76,000 | AID 1347043; also: nearly all actives have a fitted effect of over 65% in size
Target sequence (P08659 whole entry, looked up): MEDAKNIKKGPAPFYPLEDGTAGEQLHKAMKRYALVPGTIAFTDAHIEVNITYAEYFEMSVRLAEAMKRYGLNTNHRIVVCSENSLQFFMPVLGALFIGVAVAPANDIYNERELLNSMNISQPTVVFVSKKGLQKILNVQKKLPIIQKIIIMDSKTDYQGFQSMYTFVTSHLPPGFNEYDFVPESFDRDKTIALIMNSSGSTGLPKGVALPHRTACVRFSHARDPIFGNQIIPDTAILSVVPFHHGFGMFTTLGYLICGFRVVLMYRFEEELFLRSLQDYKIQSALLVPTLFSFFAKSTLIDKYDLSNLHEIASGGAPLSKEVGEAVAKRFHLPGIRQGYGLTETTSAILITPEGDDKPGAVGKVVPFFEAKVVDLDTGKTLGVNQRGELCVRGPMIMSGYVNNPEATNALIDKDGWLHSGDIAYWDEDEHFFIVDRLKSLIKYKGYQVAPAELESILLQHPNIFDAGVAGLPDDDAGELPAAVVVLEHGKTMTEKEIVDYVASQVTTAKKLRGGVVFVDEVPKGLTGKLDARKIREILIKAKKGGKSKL
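FLuc 10nM, D-luciferin 10uM, ATP 10uM, Mg acetate 10mM, Tris acetate pH 7.5, Tween/BSA; cpd qHTS; enzyme added last; CCD luminescence.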
NPR1 antag: blocks ANP-stimulated signaling of human Npr1 receptor; P16066; Potency, µM (highest dose often 46.3 µM), most hits filed as inhibitors; HEK293 hNpr1 GloSensor cGMP, ANP-stimulated luminescence; hit rate 1.6% among 76,000; calls by dose curve; also: nearly all actives have a fitted effect of over 60% in size
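Compound pre-incubated 30 min at room temperature on GloSensor-loaded HEK293 cells stably carrying hNpr1 and the pGS-40F cGMP biosensor. Stimulation uses hNppA at 0.1 nM final; luminescence is taken at baseline and 20 min post-agonist.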
HEK293 tox: cytotoxic compounds in HEK 293 cells | HEK 293 viability, ATP luminescence (CellTiter-Glo), 48-72 h | Potency, µM (doses to about 115 µM), actives largely listed as inhibitors | hit rate 6.6% among 94,000 | AID 1345083; also: nearly all actives have a fitted effect of over 60% in size
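Pintool-delivered compounds were incubated with HEK 293 cells (250 cells/well) at 37 degree Celsius for 48 or 72 hr. ATP-dependent luminescence (CellTiter-Glo) then reported remaining viable cells.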
Of the large screens only hits and unclear results are named; the others gave an inactive call; ! = repeats disagree. Unless noted, calls follow the shape of the dose curve; as a rule, active = well fitted curve in the direction sought with a large enough effect; inconclusive = small, poorly fitted or top-dose-only effect, or another doubt; inactive = no such curve, though single readings can be large; an effect the other way counts as inactive or inconclusive.

CO[C@H]1[C@H](NC(=O)c2cnn3cccnc23)c2ccccc2C12CCNCC2	none
COc1ccc(NC(=O)N2CCCC(Cc3noc(-c4cnccn4)n3)C2)cc1 (configuration not stated)	none
COc1ccccc1C(=O)NCCNC(=O)c1cccc(-c2cc(F)ccc2OC)c1	3T3 cytotox inconclusive, HEK293 tox inconclusive (no result: FLuc inh, NPR1 antag)
Cc1ccsc1C(=O)Nc1ccc2ncnc(N3CCCCC3)c2c1	3T3 cytotox 35µM, NPR1 antag inconclusive, HEK293 tox 32µM
O=C(c1nc(-c2ccccc2)c2ccccn12)N1CCN(c2ncccn2)CC1	HEK293 tox 79µM
O=C(NCCCN1CCN(c2ccc(F)cc2)CC1)Nc1ccccc1Cl	SNCA expr inh inconclusive (no result: 3T3 cytotox, FLuc inh, NPR1 antag, HEK293 tox)
Cc1ccc(-c2nc(C(=O)NCc3cc(F)cc(F)c3)no2)cc1	SNCA expr inh inconclusive, 3T3 cytotox inconclusive, HEK293 tox 32µM
CC[C@H]1CN(C(=O)Nc2cccc(C(F)(F)F)c2)CC[C@H]1CC(=O)N(C)CCC#N	3T3 cytotox inconclusive, HEK293 tox inconclusive
Clc1cc(NCc2cccs2)n2nccc2n1	3T3 cytotox inconclusive, NPR1 antag inconclusive, HEK293 tox 40µM
COc1ccc(CN2C(=O)[C@@H]3C[C@@H](CN3C(C)C)Oc3ccccc32)cc1	none
COc1cccc(Cn2c(=O)c3ccnn3c3ccc(C(=O)NCCCN(C)C)cc32)c1	3T3 cytotox 35µM, HEK293 tox 40µM
O=C1NC2(CCCN(C(=O)Cc3ccccc3)C2)Oc2ccccc21 (configuration not stated)	none
Cc1cn2nc(C(=O)NCc3ccc(C(F)(F)F)cc3)cc2c(N2CCCC2)n1	3T3 cytotox inconclusive, HEK293 tox 45µM
CCCCc1cc(C[C@H]2CNCC[C@H]2CC(=O)NCc2ccccc2)no1	SNCA expr inh inconclusive, 3T3 cytotox inconclusive, NPR1 antag inconclusive, HEK293 tox 71µM
CCc1ccccc1NC(=O)C(CC)Oc1ccccc1-c1nnc(-c2ccccc2)o1 (configuration not stated)	SNCA expr inh 8.9µM, SNCA viab count inconclusive (no result: 3T3 cytotox, FLuc inh, NPR1 antag, HEK293 tox)
COc1ccc(CN(C)Cc2ncccc2C(=O)O)cc1	none
COCCc1noc(-c2nc(-c3ccc4c(c3)OCO4)no2)n1	FLuc inh 17.8µM, HEK293 tox inconclusive
O=C(C1CCCCC1)N1Cc2[nH]cnc2C[C@H]1c1nc(-c2ccc3ccccc3c2)no1	SNCA expr inh inconclusive, 3T3 cytotox 79µM, SNCA viab count inconclusive, FLuc inh inconclusive, HEK293 tox inconclusive
CN1CCC(NC(=O)C2(C)CCc3cnc(Nc4ccccc4)nc32)CC1 (configuration not stated)	3T3 cytotox inconclusive, HEK293 tox inconclusive
Cc1noc2c(NC3CCOCC3)cc(-c3cccc(C(F)(F)F)c3)nc12	3T3 cytotox inconclusive, HEK293 tox inconclusive
COc1cccc(CC(=O)N2CCC3(CC2)OC(=O)N(Cc2ccccc2F)C3(C)c2ccccc2)c1 (configuration not stated)	3T3 cytotox 25µM, HEK293 tox inconclusive
O=C(N[C@H]1CO[C@H]2[C@@H]1OC[C@@H]2n1cc(-c2ccccc2)nn1)c1ccc(C(F)(F)F)cc1	3T3 cytotox inconclusive, NPR1 antag inconclusive, HEK293 tox 40µM
Cc1cc(C(=O)N2[C@@H]3CC[C@H]2CC(NC(=O)c2ccc(F)cc2)C3)n[nH]1 (some centres not stated)	none
N#Cc1cccnc1-c1ccc(C(=O)N2CCC(N[S+](=O)([O-])c3ccccc3)CC2)cc1	none (no result: FLuc inh, NPR1 antag)
S=C(NC1CCCCC1)N[C@H]1CO[C@H]2[C@@H]1OC[C@@H]2n1nnnc1Oc1cccc(N2CCOCC2)c1	3T3 cytotox inconclusive, NPR1 antag inconclusive, HEK293 tox inconclusive
CN1Cc2nc(-c3cnn(C)c3)ccc2OCC1=O	3T3 cytotox inconclusive
Cc1cccc(-c2cccc(CN3CCC(N[S+](=O)([O-])c4c(C)noc4C)CC3)c2)c1	3T3 cytotox 32µM, HEK293 tox 28µM (no result: FLuc inh, NPR1 antag)
N#Cc1cccc(NC(=O)N[C@H]2CO[C@H]3[C@@H]2OC[C@@H]3n2nnnc2Oc2ccc(-n3cncn3)cc2)c1	none
Cc1nn(-c2ccc(F)cc2)c(Oc2ccccc2F)c1CCC(=O)N1CCCC1	3T3 cytotox 28µM, HEK293 tox 35µM
CCN1c2cc(C(=O)Nc3ccc(OC)c(Cl)c3)ccc2C(=O)N2CCCCCC21 (configuration not stated)	SNCA expr inh inconclusive, 3T3 cytotox inconclusive, HEK293 tox 11µM
Cc1ccc(C(=O)NCCn2cccc2-c2nc(-c3ccccc3)no2)cc1	FLuc inh 0.891µM
O=C(Cn1cccc1-c1nc(-c2ccc3c(c2)OCO3)no1)Nc1cccc(Cl)c1	none
O=c1c2nc(-c3ccc(O)c(F)c3)ccc2ncn1Cc1ccccn1	3T3 cytotox 79.4µM
NC(=O)c1cccc(-c2cc(-c3ccncc3)c3cncn3c2)c1	3T3 cytotox 35µM, HEK293 tox inconclusive
COC[C@@H]1CNC[C@H]1c1nc(C)no1	HEK293 tox 89µM
Cc1ccccc1CNC(=O)c1ccc(CN2C(=O)NC3(CCOCC3)C2=O)cc1	none
O=C(NCCc1ccccc1)C1CCCCN1Cc1ccc(-c2ccsc2)cc1 (configuration not stated)	SNCA expr inh inconclusive, 3T3 cytotox inconclusive, HEK293 tox 28µM (no result: FLuc inh, NPR1 antag)
CO[C@H]1[C@H](NC(=O)c2cc3ccccc3n2C)c2ccccc2C12CCNCC2	3T3 cytotox 22.4µM, SNCA viab count inconclusive, HEK293 tox 35.5µM
COc1cccc(CCC(=O)N2CCC(c3nc(C4CCOCC4)no3)C2)c1 (configuration not stated)	HEK293 tox inconclusive
O=c1[nH]c(C2CCCN(CC3CCCC3)C2)nc2ccc(F)cc12 (configuration not stated)	3T3 cytotox 40µM, HEK293 tox 32µM
COC(=O)C1=CN(CC(=O)Nc2ccc(C)cc2Cl)S(=O)(=O)N=C1C	none
COc1cccc(C(=O)NC2CCN(Cc3cccc(-c4ccc(F)cc4F)c3)CC2)c1	3T3 cytotox 35µM!, HEK293 tox 32µM! (no result: SNCA expr inh, SNCA viab count, FLuc inh, NPR1 antag)

High-throughput results (PubChem BioAssay)
